The text below walks through data of the supplement of paper PMC8728848.

Experiment in all cases: glycan array binding signal (z-score within array); higher = stronger binding
What all share (settings): glycan notation: IUPAC condensed, linker removed

The subject of test [1] is GalNAc(b1-3)Gal(a1-6)Gal(b1-4)Glc. An outline of the steps:
(§1)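 Glycan array data came from 3228 arrays in the Consortium for Functional Glycomics database, and only arrays with an available protein sequence were kept. Glycan names were put into IUPAC-condensed notation, and columns mapping to the same glycan were averaged. The binding signal is a within-array Z-score, averaged across arrays of one protein sequence run at different concentrations or buffers and across linkers. A negative Z-score can be read as non-binding.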

The test system of the next test is GalNAc(a1-3)Gal. The essentials:
as §1

The test system of a further test is GalNAc(b1-3)GlcNAc. An outline of the steps:
as §1

A further test has as its system GalNAc(b1-6)GalNAc. An outline of the steps: as §1
The test system of another test is GalNAc(b1-3)GalNAc. The essentials:
as §1

Test [2] deals with GalNAc(b1-4)GlcNAc(b1-3)GalNAc(b1-4)GlcNAc. The essentials:
as §1

Test [3] deals with GalNAc(b1-3)Gal(a1-4)Gal(b1-4)GlcNAc. An outline of the steps: as §1
Another test concerns GalNAc(b1-4)Gal(b1-4)Glc. The essentials: as §1
The test system of test [4] is GalNAc(b1-4)GlcNAc(b1-2)Man(a1-3)[GalNAc(b1-4)GlcNAc(b1-2)Man(a1-6)]Man(b1-4)GlcNAc(b1-4)GlcNAc. An outline of the steps: as §1
Test [5] deals with GalNAc(a1-3)GalNAc(b1-3)Gal(a1-4)Gal(b1-4)Glc. An outline of the steps: as §1

About 410 targets per protein were measured; listed, in parts, are those with the strongest signals and a random draw of the rest.

On to Epa22, for which the “glycan array binding signal (z-score)” value in test [1] was -0.822. Take “AgI/II Vhelical-GFP (Streptococcus mutans)”: the figures for the “glycan array binding signal (z-score)” value in the test on GalNAc(a1-3)Gal and in the test with GalNAc(b1-3)GlcNAc were -0.061 and -0.152, respectively. Turning to Actinohivin (Actinomycete K97), the “glycan array binding signal (z-score)” value with GalNAc(a1-3)Gal was -0.192; in the test with GalNAc(b1-6)GalNAc, -0.188.

Take LcI (Legionella pneumophila): the “glycan array binding signal (z-score)” value is -0.554 in the test with GalNAc(b1-3)GalNAc and -0.365 in [2]. Turning to AgI/IIC123-GFP (Streptococcus mutans), the “glycan array binding signal (z-score)” value in test [3] is 1.61; with GalNAc(b1-4)Gal(b1-4)Glc it was -0.438; in test [4] it was -0.272. Consider “SiiE (Salmonella typhimurium), A0A0H3NVH0”, for which the “glycan array binding signal (z-score)” value in [5] is -1.13. Take BambL (Burhholderia ambifaria), Q0B4G1: the figures for the “glycan array binding signal (z-score)” value (in test [1]; in the test on GalNAc(b1-4)Gal(b1-4)Glc) were -0.314 and -0.316, respectively.
